In PubChem BioAssay AID651789 (National Center for Advancing Translational Sciences (NCATS), 2012):
Inconclusive results are not listed. Unmarked numbers belong to inactive results. Active and inactive are the calls of the source. The call rests on the fitted dose curve; in most records, active means well fitted inhibition curve with a large enough effect; inconclusive means small, poorly fitted or top-dose-only effect; inactive means no such curve, though single readings can be large or run the other way.

assay: Acumen qHTS Assay for Inhibitors of the mTORC1 Signaling Pathway in WT MEF Cells: Hit Validation; settings: Acumen imaging; series mostly up to 37.3 µM; activity change, negative = inhibition: at the top concentration; further: nearly all actives have a fitted effect of over 60% in size;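 on activity change, negative = inhibition: phospho-rpS6 Ser235/236 immunofluorescence normalised to propidium iodide cell stain; percent of cells above a cutoff set by 7.5 nM rapamycin treated wells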
Method in brief: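 Read-out is immunofluorescent phospho-rpS6 (Ser235/236) normalised to PI-stained cell number, reported as % active cells using a 7.5 nM rapamycin threshold. Cells: WT or Tsc2-/-, p53-/- MEFs, compound-exposed 24 h at 37C; PI count also tracks viability.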
Potency means the concentration at half of the fitted maximal effect.

SMILES	activity change, negative = inhibition [%]	Potency
Cc1nn(CCCC(=O)NCc2ccccc2)c(=O)c2c1sc1ccccc12	38.6	
Cc1ccc(CN2C(=O)C(=O)c3cc(Br)cc(C)c32)cc1	-25.5	
CC1=Nc2cc(C(=O)NC3CCCC3)ccc2Sc2ccc(Cl)cc21		826 nM (active)
Cc1ccc(S(=O)(=O)Nc2ccc3c(c2)c(C(=O)OC(C)C)c(C)n3S(=O)(=O)c2ccc(C)cc2)cc1	0.763	
Cc1cc(C)c(/C=C2\C(=O)Nc3ccccc32)[nH]1		inactive
Cc1ccccc1CN1C(=O)C(O)(CC(=O)c2cccc(Br)c2)c2ccccc21 (stereo not given)	8.36	
COc1ccc(C)cc1NC(=O)CCNS(=O)(=O)c1cccc2nonc12	28.1	
Cc1cccc(C(=O)Nc2c(C(=O)NCc3ccc(Cl)cc3)sc3nc(C)cc(C)c23)c1	-6.11	
CN(C)CCN(Cc1ccco1)C(=O)c1cc2c(s1)-c1ccccc1OC2	1.53	
Cc1cccc(NC(=O)c2c(N)sc3c2CCC(C)C3)c1 (stereo not given)	-17.2	
COc1ccc(-c2nc(C)c(CCNC(=O)c3ccccc3Br)s2)cc1OC	24.3	
CCCc1oc2ccc(NS(=O)(=O)c3ccc(OC)cc3)cc2c1C(=O)OCC		585 nM (active)
CCCS(=O)(=O)c1c(S(=O)(=O)CCC)c2cc(C(C)(C)C)ccn2c1C(=O)c1ccc(OC)c(OC)c1	-3.05	
CC(C)N(C(=O)Cn1cc(S(=O)(=O)Cc2ccc(Cl)cc2)c2ccccc21)C(C)C	-3.05	
Cc1nn(CCCC(=O)NCc2cccc(Cl)c2)c(=O)c2c1sc1ccccc12	8.4	
CCCS(=O)(=O)c1ncc(Cl)c(C(=O)N2CCN(c3ccc(OC)cc3)CC2)n1		2930 nM (active)
Cc1ccc2nc(-c3cccc(NC(=O)c4cccc5ccccc45)c3)oc2c1	47.2	
CCc1nn(CC(=O)NCc2ccccc2Cl)c(=O)c2cccn12	-5.34	
O=C(NCCc1ccc(Cl)cc1)C(=O)NCC(c1cccs1)S(=O)(=O)c1cccs1 (stereo not given)	-8.83	
CCc1ccc2ncc(S(=O)(=O)c3ccc(Cl)cc3)c(N3CCN(CC)CC3)c2c1	6.8	

SMILES	activity change, negative = inhibition [%]	Potency
CCCCOc1ccc(Cn2c(=O)sc3ccccc32)cc1	14.4	
CCOc1ccccc1NC(=O)c1cn(C2CCCC2)c(=O)c2c1c1ccccc1n2C	-1.67	
O=C(NCCN1CCN(c2cccc(Cl)c2)CC1)Nc1ccccc1C(F)(F)F	59.5	
COc1ccc(OCc2nc3c4c(-c5ccccc5)c(-c5ccccc5)oc4ncn3n2)cc1	2.29	
CCn1c(=O)sc2cc(NS(=O)(=O)c3ccc(F)c(C)c3)ccc21	-13.4	
COc1cc(C(=O)n2nc(C)c(Sc3ccc(Cl)cc3)c2C)cc(OC)c1OC	30.6	
COC(=O)c1ccccc1NC(=O)c1nc(S(=O)(=O)Cc2cccc(C)c2)ncc1Cl		5210 nM (active)
CC1C(=O)Nc2ccc(S(=O)(=O)Nc3ccccc3Br)cc2NC1=O (stereo not given)	32.8	
O=C(Nc1ccccc1)N(Cc1cccc(Cl)c1)c1ccccn1	20.6	
Cc1ccc(NC(=O)CSc2nc(=O)cc(N)n2CCc2ccccc2)cc1	23.5	
O=C(NCc1ccc(F)cc1)c1ccc2c(Cl)c3c(nc2c1)CCCC3	29.6	
Cn1nc(-c2ccc(OCC(=O)Nc3ccc(Cl)cc3)cc2)c2ccccc2c1=O	-23.6	
Cc1ccc(NC(=O)CSc2nc(-c3ccco3)cc(C(F)(F)F)n2)cc1C	-11.8	
COc1cc(C(=O)NC(c2ccccc2Cl)c2cc(Cl)c3cccnc3c2O)cc(OC)c1OC (stereo not given)	-10.6	
CCOc1ccc(NC(=O)CN2C(=O)C(c3ccc(Cl)cc3)=NC2(C)C)cc1	39	
COc1ccc(CCN(C)CCCC(C#N)(c2ccc(OC)c(OC)c2)C(C)C)cc1OC (stereo not given)	2.34	
O=C(NCc1ccccc1)c1ccc2c(c1)N(Cc1ccccc1F)C(=O)c1ccccc1S2=O (stereo not given)	20.8	
COc1ccc(CCNC(=O)C(C)n2nc(C)c3sc4ccccc4c3c2=O)c(OC)c1 (stereo not given)	31	
CS(=O)(=O)N(CC(=O)NCCc1ccccc1)c1cc(C(F)(F)F)ccc1Cl	-10.1	
Cc1ccc(-c2noc(CCC(=O)N(C)c3ccccc3F)n2)cc1	10.4	
